Assay outcomes as filed in PubChem.
RECQ1 inh-1 – qHTS Assay for Inhibitors of RecQ-Like Dna Helicase 1 (RECQ1); ATP-dependent DNA helicase Q1 (Homo sapiens), P46063; RECQ1 DNA unwinding, red fluorescence kinetic read; Potency, µM (doses to about 57.3 µM), for the others: at the top dose activity, negative = inhibition, hits mostly inhibitors; 240,000 tested, 0.54% active; AID 2549, 2010;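 further: plate controls were vehicle for no effect and no enzyme for full effect; nearly all actives have a fitted effect of over 30% in size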
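50 nM RECQ1T1 preincubated 15 min with compound in Tris pH 8.0 buffer with MgCl2, DTT, Tween-20 and 2.5 ug/ml poly(dI-dC); started with 200 nM TAMRA/BHQ-2 forked duplex and 2 mM ATP. Unwinding read as fluorescence (525/598 nm), two reads 2 h apart.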
L3MBTL1 block – qHTS Assay for the Inhibitors of L3MBTL1; 230,000 tested, 0.66% active; Potency, µM (doses to about 57.1 µM), for the others: at the top dose activity, negative = inhibition, usual class: inhibitors; AID 485360, 2010; AlphaScreen L3MBTL1–H3K9me1 peptide binding; further: nearly all actives have a fitted effect of over 60% in size
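AlphaScreen proximity signal between nickel-chelate acceptor and streptavidin donor beads (final 10 ug/mL) reports binding of 50 nM L3MBTL1 to 75 nM biotin-H3 K9me1 peptide; complex incubated with compounds 30 min at room temperature; cefsulodin titration as control.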
JMJD2E inh – qHTS Assay for Inhibitors of Human Jumonji Domain Containing 2E (JMJD2E) | 230,000 tested, 1.6% active | Potency, µM (titrated, usually from 57.1 µM), for inactives: top-dose activity change, negative = inhibition, usual class: inhibitors | AID 2147, 2009 | JMJD2E catalytic domain, FDH-coupled NADH fluorescence (FDH is formaldehyde dehydrogenase) | Lysine-specific demethylase 4E (Homo sapiens), B2RXH2; active means well fitted inhibition curve with a large enough effect, not every such curve was filed as active; inconclusive means small, poorly fitted or top-dose-only effect, or another doubt; inactive means no such curve, though single readings can be large or run the other way;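 further: 0% = wells with enzyme and -100% = buffer wells without enzyme; nearly all actives have a fitted effect of over 50% in size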
APE1 inh – qHTS Assay for Inhibitors of the Human Apurinic/apyrimidinic Endonuclease 1 (APE1) | DNA repair nuclease/redox regulator APEX1 (Homo sapiens), P27695 | recombinant APE1, TAMRA/BHQ-2 abasic DNA cleavage fluorescence | Potency, µM (top dose mostly 65.8 µM), for the others: top-dose activity change, negative = inhibition, actives largely listed as inhibitors | 350,000 tested, 0.35% active | AID 2517, 2012;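 further: plate controls were vehicle for no effect and reference inhibitor for full effect; nearly all actives have a fitted effect of over 55% in size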
Target sequence (P27695 whole entry, looked up): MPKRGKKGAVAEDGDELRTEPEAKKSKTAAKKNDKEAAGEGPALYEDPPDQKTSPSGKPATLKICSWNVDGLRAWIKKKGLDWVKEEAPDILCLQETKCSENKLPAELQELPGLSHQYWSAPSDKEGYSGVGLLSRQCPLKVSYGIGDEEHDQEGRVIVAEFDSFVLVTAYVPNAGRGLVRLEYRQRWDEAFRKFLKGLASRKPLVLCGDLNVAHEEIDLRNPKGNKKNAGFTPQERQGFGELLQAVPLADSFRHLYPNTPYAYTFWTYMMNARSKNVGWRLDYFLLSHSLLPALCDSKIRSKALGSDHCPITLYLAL
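APE1 at 0.75 nM final was preincubated with compound 15 min at room temperature, then 50 nM double-stranded THF abasic-site substrate (5'-TAMRA/3'-BHQ-2) was added. Fluorescence (ex 525/em 598 nm) was read kinetically; third-minus-first read gave activity.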
RGS12 GoLoco inh – qHTS Assay for Inhibitors of RGS12 GoLoco Motif Activity (Red Fluorophore); AID 880, 2007; 230,000 tested, 0.44% active; Guanine nucleotide-binding protein G(i) subunit alpha-1 (Homo sapiens), P63096; Gai1:RGS12 GoLoco peptide FP, rhodamine, 10 min; Potency, µM (series often up to 61.6 µM), without a hit: top-dose activity, negative = inhibition, hits mostly inhibitors; active means well fitted inhibition curve with a large enough effect, not every such curve was filed as active; inactive means no such curve, though single readings can be large or run the other way; further: nearly all actives have a fitted effect of over 30% in size
Target sequence (P63096 whole entry, looked up): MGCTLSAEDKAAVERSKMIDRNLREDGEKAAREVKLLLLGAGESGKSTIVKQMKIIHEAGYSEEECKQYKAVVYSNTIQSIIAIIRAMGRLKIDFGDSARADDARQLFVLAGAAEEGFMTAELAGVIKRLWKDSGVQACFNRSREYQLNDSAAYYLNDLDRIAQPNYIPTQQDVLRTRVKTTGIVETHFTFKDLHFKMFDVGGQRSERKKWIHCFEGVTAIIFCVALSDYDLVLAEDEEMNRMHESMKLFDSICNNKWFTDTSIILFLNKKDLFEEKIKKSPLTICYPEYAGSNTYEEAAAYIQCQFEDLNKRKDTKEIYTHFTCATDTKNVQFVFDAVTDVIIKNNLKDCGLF
BLM helicase inh – qHTS Assay for Inhibitors of Bloom's syndrome helicase (BLM) | recombinant BLM DNA unwinding, fluorescence dequenching | Potency, µM (series often up to 56.1 µM), inactives show at the top dose activity change, negative = inhibition, usual class: inhibitors | RecQ-like DNA helicase BLM (Homo sapiens), P54132 | 350,000 tested, 0.2% active;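 further: plate controls were vehicle for no effect and no enzyme for full effect; nearly all actives have a fitted effect of over 35% in size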
RECQ1 inh conf – Confirmation qHTS Assay for Inhibitors of RecQ-Like Dna Helicase 1 (RECQ1). shares compounds with RECQ1 inh-1. RECQ1 helicase DNA unwinding, fluorescence. Potency, µM (top dose mostly 229 µM), for inactives: at the top dose activity change, negative = inhibition, actives largely listed as inhibitors. 610 tested, 28% active; further: nearly all actives have a fitted effect of over 45% in size
ADP FP counter – Counterscreen for RECQ1 Inhibitors: ADP Fluorescence Polarization Displacement Assay | shares compounds with RECQ1 inh-1 | ADP fluorescence polarization displacement counterscreen | Potency, µM (top dose mostly 228 µM), without a hit: at the highest dose activity change, negative = inhibition, actives largely listed as inhibitors | 530 tested, 27% active | AID 2711, 2010; further: nearly all actives have a fitted effect of over 45% in size
RECQ1 inh-2 – Confirmation qHTS Assay for Inhibitors of RecQ-Like Dna Helicase 1 (RECQ1) - Round 2 Cherry Picks; shares compounds with RECQ1 inh-1; recombinant RECQ1 DNA unwinding, red fluorescence; Potency, µM (series often up to 119 µM), for inactives: at the top dose activity, negative = inhibition, most hits filed as inhibitors; 1,100 tested, 15% active; AID 504841, 2011; further: nearly all actives have a fitted effect of over 50% in size
Starred values were filed as active, the others as inactive; ! = repeats disagree; [ ] = remark or other dose. The full list was thinned out, with hits kept by preference. Unless noted, the call rests on the fitted dose curve; in most records, active means well fitted curve in the direction sought with a large enough effect; inconclusive means small, poorly fitted or top-dose-only effect, or another doubt; inactive means no such curve, though single readings can be large; an effect the other way counts as inactive or inconclusive. Unless noted, on the % scale 0 is the no-effect control and ±100 the full control effect; potency means the concentration at half of the fitted maximal effect.

N[C@H](CCCP(=O)(O)O)C(=O)O was read as RECQ1 inh-1 10%, JMJD2E inh inconclusive, APE1 inh -1%, RGS12 GoLoco inh 0% and BLM helicase inh -5%.
CN(C)[C@@H]1C(=O)C(C(N)=O)=C(O)[C@]2(O)C(=O)C3=C(O)c4c(O)cccc4[C@@](C)(O)[C@H]3[C@H](O)[C@@H]12 was read as RECQ1 inh-1 13µM*, JMJD2E inh 11µM*, APE1 inh inconclusive, RGS12 GoLoco inh 5.6µM*, BLM helicase inh -11%[21.4 µM], RECQ1 inh conf 63%[69.1 µM] and ADP FP counter 45µM*.
Screening Cc1ccc(CSc2n[nH]c(N)n2)cc1 returned RECQ1 inh-1 28µM*, L3MBTL1 block -6%, JMJD2E inh -7%, APE1 inh 11%, RGS12 GoLoco inh 12%, BLM helicase inh -8% and RECQ1 inh-2 -6%.
`CCC(C)NC(=O)c1c(N)n(CC2CCCO2)c2nc3ccccc3nc12` (centres undefined) gave RECQ1 inh-1 inconclusive, L3MBTL1 block 32%, JMJD2E inh inconclusive, APE1 inh -3%, RGS12 GoLoco inh 4%, BLM helicase inh inconclusive and RECQ1 inh-2 -28%.
For CCCCC(=O)N/N=C/c1c(O)n(Cc2ccco2)c(=O)[nH]c1=O the results were RECQ1 inh-1 32µM*, L3MBTL1 block inconclusive, JMJD2E inh 25µM*, APE1 inh -11%, RGS12 GoLoco inh 28%, BLM helicase inh 3% and RECQ1 inh-2 -13%.
Screening Cc1ncc([N+](=O)[O-])n1CCN=[N+]=[N-] returned RGS12 GoLoco inh -6%[14.2 µM].
CCCN1CCC[C@@H]2Cc3n[nH]cc3C[C@H]21 was read as RECQ1 inh-1 -3%, JMJD2E inh 1%, APE1 inh -8% and RGS12 GoLoco inh 4%.
Screening O=C(N/N=C/c1c(O)n(Cc2ccco2)c(=O)[nH]c1=O)c1ccccc1O returned RECQ1 inh-1 inconclusive, JMJD2E inh inconclusive, APE1 inh inconclusive, RGS12 GoLoco inh 2% and BLM helicase inh -9%.
Screening CC(C)n1c(=O)c(C=Nc2ccc(S(N)(=O)=O)cc2)c(O)n(Cc2ccco2)c1=O returned RECQ1 inh-1 inconclusive, L3MBTL1 block -10%, JMJD2E inh inconclusive, APE1 inh inconclusive, RGS12 GoLoco inh 81%, BLM helicase inh -4% and RECQ1 inh-2 -13%.
Screening c1ccc(N2CC3(CCNCC3)C2)nc1 returned RECQ1 inh-1 inactive, APE1 inh 21%, RGS12 GoLoco inh 9% and BLM helicase inh 5%.
`O=[N+]([O-])c1ccc(NCc2ccccc2)c2nonc12` gave RECQ1 inh-1 11µM*, L3MBTL1 block 3%, JMJD2E inh -3%, APE1 inh -3%, RGS12 GoLoco inh 3.2µM*, BLM helicase inh -8%, RECQ1 inh conf 20µM*, ADP FP counter 2.2µM* and RECQ1 inh-2 45µM*.
For CN[C@H]1C[C@@H](N)[C@H](O)[C@@H](O[C@@H]2O[C@H](CO)[C@H](O)[C@@H]3OC4(O[C@H]23)O[C@H](C(N)CO)[C@H](O)[C@H](O)[C@H]4O)[C@@H]1O (some centres undefined) the results were APE1 inh 1%.
`N[C@@H](Cc1ccccc1)P(=O)(O)O` gave RGS12 GoLoco inh -2%[14.2 µM].
CC(O)C(C)OC(=O)[C@@H]1C[C@@H]2c3cccc4c3c(cn4C(C)C)C[C@H]2N(C)C1 (some centres undefined) was read as RECQ1 inh-1 35µM*!, JMJD2E inh inconclusive, APE1 inh 3%, RGS12 GoLoco inh 6% and RECQ1 inh-2 56µM*.
For CC1(C)C(=O)[C@@H]2OC2[C@@]2(C)C1CC(O)[C@]1(C)C2CC[C@@]2(C)C(c3ccoc3)OC(=O)C3OC312 (some centres undefined) the results were RECQ1 inh-1 -10%, JMJD2E inh 4%, APE1 inh -1%, RGS12 GoLoco inh 3% and BLM helicase inh 0%.
`O=C(O)Cc1cnc[nH]1` gave RECQ1 inh-1 0%, JMJD2E inh 14µM*, APE1 inh 29% and RGS12 GoLoco inh -5%.
Screening [N-]=[N+]=NCC(=O)c1c[nH]c(=O)[nH]c1=O returned RGS12 GoLoco inh 2%[14.2 µM].
Screening Cc1ccc(S(=O)ON2CCC(C(=O)O)(c3ccccc3)CC2)cc1 (centres undefined) returned RGS12 GoLoco inh 10%[14.2 µM].
`CC1(C)S[C@@H]2[C@H](N)C(=O)N2[C@H]1C(=O)O` gave APE1 inh 17%.
Screening Cc1cccn2c(=O)c(C=Nc3ccccc3)c(NCc3ccco3)nc12 returned RECQ1 inh-1 inconclusive, L3MBTL1 block -5%, JMJD2E inh 0%, APE1 inh inconclusive, BLM helicase inh 0% and RECQ1 inh-2 12%.
